Screens (PubChem)
Shown are actives, neighbours in structure and some others; about 2.8% of the full set was active somewhere.
SNCA expr inhib: inhibitors of alpha-synuclein (SNCA) gene expression. HEK-293 SNCA-luciferase knock-in, luminescence, 24 h. Potency, µM (titrated, usually from 57.2 µM), actives largely listed as inhibitors. actives 0.17% (n = 140,000). AID 1671194; also: nearly all actives have a fitted effect of over 45% in size
SNCA viab count: counter-screen for SNCA expression inhibitors: cell viability | HEK-293-SNCA-luc viability, GF-AFC fluorescence, 24 h | Potency, µM (top dose mostly 57.1 µM), actives largely listed as cytotoxic | actives 0.12% (n = 150,000) | AID 1671193; also: nearly all actives have a fitted effect of over 30% in size
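Cytotoxicity counterscreen: after 24 h compound treatment of genome-edited SNCA-luciferase HEK-293 cells, live-cell protease substrate GF-AFC read by fluorescence after 30 min; activity scaled between DMSO (0%) and medium-only (-100%), curves Hill-fitted.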
KDM5B inhibitor: blocks human KDM5B histone demethylase activity; Q9UGL1; KDM5B demethylase, FDH-coupled NADH fluorescence (FDH is formaldehyde dehydrogenase); Potency, µM (doses to about 57.7 µM), hits mostly inhibitors; actives 2.6% (n = 220,000); also: nearly all actives have a fitted effect of over 70% in size
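qHTS format, multiple compound concentrations. Buffer 50 mM HEPES pH 7.5/0.01% Tween-20; 200 nM KDM5BΔAP final; 10 min compound preincubation; substrate-mix levels 12.5 µM peptide, 25 µM α-KG, 0.25 mM NAD⁺; 30 min RT; ΔRFU.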
IP6K1 inhibitor: IP6K1 kinase inhibition. IP6K1 kinase, ADP-Glo luminescence, 2 h; stronger effect = lower value. activity change, % (series mostly up to about 58 µM). actives 0.81% (n = 140,000); in the data active = activity change below about -25%
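ADP-Glo luminescence measures ADP made by human IP6K1 during a 2 h RT reaction with ATP/IP6 (mix at 1.3 mM/130 uM); top library doses 57.5 and 19.1 uM final.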
Hits are given with their value; i = inactive; ? = inconclusive; nt = no result given. Unless noted, calls follow the shape of the dose curve; as a rule, active = well fitted curve in the direction sought with a large enough effect; inconclusive = small, poorly fitted or top-dose-only effect, or another doubt; inactive = no such curve, though single readings can be large; an effect the other way counts as inactive or inconclusive.

SMILES	SNCA expr inhib	SNCA viab count	KDM5B inhibitor	IP6K1 inhibitor
COc1cccc(N2C(=O)NC(=NC3CCCC3)C23CCCN(CC2CCCCC2)C3)c1 (configuration not stated)	?	?	i	i
COCCN1CCNc2cc(Nc3cccc(N(C)C)c3)ncc2C1	i	i	35.5µM	i
O=C(c1ccccc1)N1CCC2(C1)C(=O)Nc1ccccc12 (configuration not stated)	i	i	i	i
CCNC(=O)c1cc(NC(=O)CC)cc2nc(C)ccc12	i	i	20µM	i
O=C(NC(C(=O)N1CCCC1)C1CCN(C(=O)Cc2ccccc2)CC1)c1ccccc1 (configuration not stated)	i	i	i	i
Cc1ccc2c(n1)N(C)[C@H](CO)CCN(Cc1ccccc1Cl)C2	i	i	?	i
O=C1Nc2ccc(-c3ccc4c(c3)OCO4)cc2C(=O)N2CCN(C(=O)NC3CCCCC3)C[C@H]12	i	i	11µM	i
COc1ccc(-c2cc(-c3ccc4c(c3)CNC4=O)cn3cncc23)cc1	i	i	22µM	i
CN1CCN(C(C(=O)O)c2c[nH]c3cc(OCc4ccccc4)ccc23)CC1 (configuration not stated)	nt	nt	i	nt
CN(C)c1ccc(-c2nnc([C@H]3CCN(CC4CCCCC4)C3)o2)cc1	i	i	32µM	i
COc1ccc(-c2ccc(C(=O)Nc3ccccc3F)cc2)nn1	nt	nt	nt	i
COc1cc(-c2ccnc3nc(C(C)C)nn23)cc(OC)c1OC	i	i	?	i
COc1ccccc1CNC(=O)c1cc2c(N(C)Cc3ccccc3)nc(C)cn2n1	i	i	14µM	i
O=C(Nc1ccc(Cl)cc1Cl)c1ccc2cncn2c1	i	i	28.2µM	i
COc1ccc(-c2noc([C@@H]3CCCN3C(=O)Cc3cccc(F)c3)n2)cc1OC	i	i	25.1µM	i
COc1cc2c(cc1OC)C(C[C@H]1CN(S(=O)(=O)c3cccs3)CC[C@H]1CC(=O)O)=NCC2	i	i	28µM	i
CC(=O)Nc1cc(-c2cn(C)c(=O)n3cc(CN4CC[S+](=O)([O-])CC4)nc23)ccn1	i	i	35.5µM	i
O=C(NC1C=CS(=O)(=O)C1)c1ccc2nc(-c3ccc(F)cc3)cn2c1 (configuration not stated)	i	i	25µM	i
Cc1ccc(C2Cn3nnc(-c4noc(-c5ccc(C)s5)n4)c3CO2)cc1 (configuration not stated)	i	i	13µM	i
O=C(c1cccc2[nH]ccc12)N1CC(Oc2cccc(-c3nc(-c4ccccc4)no3)c2)C1	i	i	25µM	i
O=C1NCC2(CCCN(C(=O)CCc3nc4ccccc4[nH]c3=O)C2)O1 (configuration not stated)	i	i	22µM	i
CC(C)n1nc(OC(C)(C)C(=O)NC2CC2)c2cc(CN3CCOCC3)ccc21	i	i	32µM	i
O=C(/C=C/c1ccc(Cl)cc1)c1cc(Cl)cc(Cl)c1O	nt	nt	i	nt
COc1cc2c(cc1OC)-c1c(c(C(=O)Nc3ccncc3)nn1-c1ccccc1F)C2	nt	nt	i	nt
Cc1noc(-c2cccn3c(CNC(=O)c4ccccc4)nnc23)n1	i	i	28µM	i
SMILES	SNCA expr inhib	SNCA viab count	KDM5B inhibitor	IP6K1 inhibitor
CC(=O)c1c(C)nn(CC(=O)N2CCN3C(=O)CN(C)C(=O)C3C2)c1C (configuration not stated)	i	i	i	i
CN1CCN(c2ccc(-c3cn(C)c(=O)n4cc(COc5ccnn5C)nc34)cn2)CC1	i	i	40µM	i
CN(C)CCCOc1ccc(-c2cnc(N)cn2)cn1	i	i	32µM	i
O=c1c2nc(Nc3cccc(F)c3)ccc2ncn1Cc1ccccc1	i	?	?	i
COc1cccc(CN[C@H]2[C@H](O)[C@H](O)C[C@@H]2c2ccc(N3CCOCC3)nc2)c1	i	i	35µM	i
COc1ccc(NC(=O)c2cc3n(n2)CC(c2ccc4c(c2)OCO4)OC3)c(OC)c1 (configuration not stated)	i	i	35µM	i
COC(=O)CSc1sc(=O)sc1SC	nt	nt	i	nt
O=C(CCc1nc2ccc(Cl)cc2[nH]1)N1CCc2nc3cc(-c4ccccc4)[nH]n3c(=O)c2C1	?	i	22µM	i
O=C(/C=C/NCc1ccccc1)C(F)(F)F	nt	nt	i	nt
O=C(N[C@H]1CCOC[C@H]1C1CCOCC1)c1cc(=O)[nH]c2ccc(F)cc12	i	i	22µM	i
Cn1nccc1OCc1cn2c(=O)n(C)cc(-c3ccsc3)c2n1	i	i	?	i
O=C(NCCN1CCCCC1)c1cccnc1N1CC2CC(C1)[C@H]1CCCC(=O)N1C2 (some centres not stated)	?	i	28.2µM	i
O=C(Nc1ccc(Cl)cc1Cl)c1ccn2cncc2c1	i	i	35.5µM	i
COc1ncccc1-c1cc(C(=O)NCCN2CCOCC2)c2c(c1)ncn2C	i	i	35.5µM	i
N#Cc1ccc(CN2CCCC(c3nc(-c4cnccn4)no3)CCNC(=O)CC2)cc1 (configuration not stated)	i	i	?	i
Cc1cccc(S(=O)(=O)N2CCN(c3ccc(Nc4ccccc4)nn3)CC2)c1	nt	nt	i	nt
CC(=O)N1CCCN(c2ncnc3c2CN(C2CCCNC2)C(=O)CN3C)CC1 (configuration not stated)	i	i	50µM	i
CCOC(=O)N1CCN(Cc2nc3cc(NC(=O)c4ccccc4OC)ccc3n2C(C)C)CC1	i	i	?	-57
NC(=O)C1CCCN(CCNc2cc(-c3ccccc3)nc3ccnn23)C1 (configuration not stated)	i	i	31.6µM	i
COc1cc(F)ccc1-c1cc(C(=O)NCc2cccnc2)c2c(c1)ncn2C	i	i	35.5µM	i
CNC(=O)c1cc(C2CC2)nc2c1c(C1CCN(C(=O)Cc3ccccc3)CC1)nn2C	nt	nt	nt	i
COc1ccc(-c2cc3c(=O)n(CCNC(=O)c4ccc5c(c4)OCO5)ccn3n2)cc1	i	i	6.3µM	i
COc1ccc(-c2cc(C(=O)NCc3cnn(C)c3)c3c(c2)N(C)CCO3)cc1	?	i	35µM	i
O=C([C@@H]1C[C@H](Oc2ccccc2)CN1C(=O)c1cc2ccccc2[nH]1)N1CCOCC1	i	i	?	i
COc1ccc(CN2CCOC[C@H]2c2ncc(-c3ccc(S(C)(=O)=O)cc3)[nH]2)cc1	?	i	35µM	i
SMILES	SNCA expr inhib	SNCA viab count	KDM5B inhibitor	IP6K1 inhibitor
CC1=CC(C)(C)N(S(=O)(=O)c2ccc(Cl)cc2)c2cc(C)ccc21	nt	nt	i	nt
COc1ccc(NC(=O)CCS(=O)(=O)c2nc(-c3cccs3)cc(C(F)(F)F)n2)cc1	35µM	?	i	i
CN(Cc1ccc(F)cc1)c1ccc2ncc(Nc3cccc(N[S+](C)(=O)[O-])c3)n2n1	i	i	?	i
Cc1cccc(NC(=S)NN=C2CCCC2)c1C	nt	nt	i	nt
c1csc(-c2nnc(COc3ccc(-n4cnnn4)cc3)o2)c1	nt	nt	i	nt
O=C(NC[C@H]1O[C@@H](CC(=O)N2CCN(c3ccccn3)CC2)[C@H](O)[C@@H]1O)Nc1cccc(F)c1	?	i	?	i
Cc1noc(-c2ccccc2Cl)c1C(=O)NCc1ccccc1Cl	i	i	i	i
Cc1ccc2c(C(=O)N3CCN(c4ccc(F)cc4)CC3)cc(NC(=O)C(C)C)cc2n1	i	i	?	i
COc1ccc(-c2noc(-c3nc(Cc4cccc(F)c4)no3)n2)cc1OC	i	i	25µM	i
COc1ccc(C(=O)N2CCC(c3nn(C)c(=O)n3-c3ccccc3)CC2)cc1	i	i	nt	i
COCC(=O)N1CCCC1c1nc(CCOc2ccc(F)cc2)no1 (configuration not stated)	i	i	nt	i
O=C(Nc1ccc(F)cc1)c1cc2n(n1)CC(c1ccc3c(c1)OCO3)OC2 (configuration not stated)	?	i	?	i
